# Measured values published in PubChem BioAssay (NCI).
# This is part of a sample that, as a whole, favours compounds with a hit. Of some 79,000 tested, about 15% had one in any assay. Values without a mark were called inactive. Active and inactive are the calls of the source. No stated cut-off is given here; in the data, active means growth inhibition above about 70%; inactive means the rest. Where a SMILES comes first, the peptide text is derived from it. [ ]: non-standard residue; d: D form. Nva = CCC[CH](N)C(=O)O
# Assay: NCI Yeast Anticancer Drug Screen. Data for the sgs1 mgt1 strain (AID 161);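 further: 0% = growth of cultures given vehicle only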
# Conditions: S. cerevisiae sgs1 mgt1 strain, at 50.0 µM, hits give high values
# Summary of the method: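 This yeast growth screen uses a strain with defined DNA-repair lesions; compound-treated growth is compared with vehicle-treated growth.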
row,SMILES,growth inhibition
1,O=[N+]([O-])c1ccc(-c2ccc(-c3csc(Nc4ccccc4)n3)o2)cc1,92.6% (active)
2,C1=C(C2=C[P+](c3ccccc3)(c3ccccc3)C=C(c3ccccc3)O2)OC(c2ccccc2)=C[P+]1(c1ccccc1)c1ccccc1,-5.35%
3,Cc1ccc(C2C(O)=C(c3ccccc3)Sc3ccc(C)cc32)cc1 (stereo not given),77% (active)
4,CCc1n[nH]c(CC)c1CCCCCCOc1ccc(OC)cc1Cl,92.2% (active)
5,C=C1CC[C@H]2C(C)=CC[C@@H]3[C@H](OC(=O)[C@H]3CN3CCN(c4ccc(C)c([N+](=O)[O-])c4)CC3)[C@@H]12,79.6% (active)
6,C(CCCCCN1CCCCC1)CCCCN1CCCCC1,7.2%
7,CN(Cc1cnc2nc(N)nc(N)c2n1)c1ccc(C(=O)NC(CCC(=O)O)C(=O)O)cc1C(F)(F)F (stereo not given),67.5%
8,CC(C(=O)O)C(N)C(=O)O (stereo not given),99.3% (active)
9,CCCCCCCCCCN(CCCCCCCCCC)C1CC(OC2CC(O)(C(O)CO)Cc3c(O)c4c(c(O)c32)C(=O)c2c(OC)cccc2C4=O)OC(C)C1O (stereo not given),5.25%
10,COc1ccc(OCC(O)CN2CCN(c3cccc(Cl)c3)CC2)cc1 (stereo not given),95.5% (active)
11,O=C(O)c1ccccc1C(=O)c1ccc2c(c1)Cc1ccccc1-2,44.9%
12,Cc1cc(C2c3ccccc3-c3ccccc32)cc(C)c1O,98.8% (active)
13,CC(C)(C)c1cc(Cl)c(O)c(Cc2cc(C(C)(C)C)cc(Cl)c2O)c1,82.5% (active)
14,COc1cccc(/C=C/C(C)=O)c1OC,24.5%
15,Cc1nc2c(cnn2C)cc1CCc1ccccc1,19.6%
16,O=C1C(C(O)(C(F)(F)Cl)C(F)(F)Cl)CCCC1C(O)(C(F)(F)Cl)C(F)(F)Cl (stereo not given),99.8% (active)
17,C=CCNCCC1CCCCCC1,49.1%
18,CCCC(N)C(=O)NC(C(=O)O)C(C)C (stereo not given) (H-[Nva]-Val-OH; configuration not given here),17.1%
19,Cc1cc(N)c2cc(NC(=O)Nc3ccc4nc(C)cc(N)c4c3)ccc2n1,99% (active)
20,COc1ccc(N=Cc2ccccc2O)cc1,2.65%

row,SMILES,growth inhibition
1,Cc1cc(Br)c2ccccc2c1N,94.2% (active)
2,c1ccc(-c2cc(Nc3ccc4c(c3)OCO4)c3cc(C4CCCCC4)ccc3n2)cc1,96.7% (active)
3,CCCCCCCCc1cc[n+](C2=C([O-])c3ccccc3C(=O)C2=O)cc1,99% (active)
4,CCCCCCCCCCCc1nnc(N)o1,95.2% (active)
5,O=C1OC(OCC#CCOC2OC(=O)C(Cl)=C2Cl)C(Cl)=C1Cl (stereo not given),99.3% (active)
6,O=S(=O)(O)CC[S][Sn]([S]CCS(=O)(=O)O)([c]1ccccc1)[c]1ccccc1 (tested in a mixture with another compound),88.6% (active)
7,CC(C)NC(=O)OCCS(=O)c1c(Cl)c(Cl)nn1C (stereo not given),42.4%
8,CN1N=C2c3ccccc3CC[C@H]2C1c1cccc(O)c1 (stereo not given in full),69.2%
9,O=C1CSC(=S)N1/N=C/c1ccc(Cl)c([N+](=O)[O-])c1,27.4%
10,O=C(O)CCCCCCCCC(=O)CCl,99% (active)
11,O=C(NC1CCN(Cc2ccccc2)CC1)c1ccccc1I,82.6% (active)
12,Cc1ccc(Nc2nc3c(s2)C(=O)c2ccccc2C3=O)cc1,98.7% (active)
13,O=C(/C=C/c1ccccc1)c1cc2c(cc1O)OCO2,22.9%
14,O=[N+]([O-])c1ccc(Sc2ccc([N+](=O)[O-])o2)o1,99.4% (active)
15,CCCCCCCCN(CCCCCCCC)CC(O)c1cc(OCC)nc2ccccc12 (stereo not given),97.4% (active)
16,CC(O)CCc1nc2ccccc2[nH]1 (stereo not given),-1.3%
17,CCCCCCCCCCCCCCCCSC(=NC)NC,99.3% (active)
18,O=C(O)CCC(O)=C1S(=O)(=O)OCCOS1(=O)=O,-1.5%
19,CCCCCCCCCCCCCCCCN,99.2% (active)
20,COC1=C(Br)C(=O)N/C1=C(\OC)c1ccccc1,29.9%

# Assay: NCI Yeast Anticancer Drug Screen. Data for the cln2 rad14 strain (AID 165);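 further: 0% = growth equal to vehicle treated cultures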
# Conditions: S. cerevisiae cln2 rad14 strain, at 5.0 µM (retest, dose inferred, filed as 0.5), hits give high values
# Summary of the method: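 Yeast carrying cln2 and rad14 alterations (cell cycle control and DNA damage repair) were exposed to compounds. Growth inhibition was measured against vehicle-treated controls.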
row,SMILES,growth inhibition
1,O=[N+]([O-])c1ccc(-c2ccc(-c3csc(Nc4ccccc4)n3)o2)cc1,63%
2,C1=C(C2=C[P+](c3ccccc3)(c3ccccc3)C=C(c3ccccc3)O2)OC(c2ccccc2)=C[P+]1(c1ccccc1)c1ccccc1,5%
3,Cc1ccc(C2C(O)=C(c3ccccc3)Sc3ccc(C)cc32)cc1 (stereo not given),-5%
4,CCc1n[nH]c(CC)c1CCCCCCOc1ccc(OC)cc1Cl,-28%
5,C=C1CC[C@H]2C(C)=CC[C@@H]3[C@H](OC(=O)[C@H]3CN3CCN(c4ccc(C)c([N+](=O)[O-])c4)CC3)[C@@H]12,48%
6,C(CCCCCN1CCCCC1)CCCCN1CCCCC1,3%
7,CN(Cc1cnc2nc(N)nc(N)c2n1)c1ccc(C(=O)NC(CCC(=O)O)C(=O)O)cc1C(F)(F)F (stereo not given),-16%
8,CC(C(=O)O)C(N)C(=O)O (stereo not given),6%
9,CCCCCCCCCCN(CCCCCCCCCC)C1CC(OC2CC(O)(C(O)CO)Cc3c(O)c4c(c(O)c32)C(=O)c2c(OC)cccc2C4=O)OC(C)C1O (stereo not given),7%
10,COc1ccc(OCC(O)CN2CCN(c3cccc(Cl)c3)CC2)cc1 (stereo not given),-6%
11,O=C(O)c1ccccc1C(=O)c1ccc2c(c1)Cc1ccccc1-2,-28%
12,Cc1cc(C2c3ccccc3-c3ccccc32)cc(C)c1O,-1%
13,CC(C)(C)c1cc(Cl)c(O)c(Cc2cc(C(C)(C)C)cc(Cl)c2O)c1,14%
14,COc1cccc(/C=C/C(C)=O)c1OC,-4%
15,Cc1nc2c(cnn2C)cc1CCc1ccccc1,12%
16,O=C1C(C(O)(C(F)(F)Cl)C(F)(F)Cl)CCCC1C(O)(C(F)(F)Cl)C(F)(F)Cl (stereo not given),79% (active)
17,C=CCNCCC1CCCCCC1,5%
18,CCCC(N)C(=O)NC(C(=O)O)C(C)C (stereo not given) (H-[Nva]-Val-OH; configuration not given here),1%
19,Cc1cc(N)c2cc(NC(=O)Nc3ccc4nc(C)cc(N)c4c3)ccc2n1,99% (active)
20,COc1ccc(N=Cc2ccccc2O)cc1,-4%

row,SMILES,growth inhibition
1,Cc1cc(Br)c2ccccc2c1N,-1%
2,c1ccc(-c2cc(Nc3ccc4c(c3)OCO4)c3cc(C4CCCCC4)ccc3n2)cc1,-8%
3,CCCCCCCCc1cc[n+](C2=C([O-])c3ccccc3C(=O)C2=O)cc1,99% (active)
4,CCCCCCCCCCCc1nnc(N)o1,35%
5,O=C1OC(OCC#CCOC2OC(=O)C(Cl)=C2Cl)C(Cl)=C1Cl (stereo not given),28%
6,O=S(=O)(O)CC[S][Sn]([S]CCS(=O)(=O)O)([c]1ccccc1)[c]1ccccc1 (tested in a mixture with another compound),28%
7,CC(C)NC(=O)OCCS(=O)c1c(Cl)c(Cl)nn1C (stereo not given),1%
8,CN1N=C2c3ccccc3CC[C@H]2C1c1cccc(O)c1 (stereo not given in full),24%
9,O=C1CSC(=S)N1/N=C/c1ccc(Cl)c([N+](=O)[O-])c1,-16%
10,O=C(O)CCCCCCCCC(=O)CCl,14%
11,O=C(NC1CCN(Cc2ccccc2)CC1)c1ccccc1I,83% (active)
12,Cc1ccc(Nc2nc3c(s2)C(=O)c2ccccc2C3=O)cc1,3%
13,O=C(/C=C/c1ccccc1)c1cc2c(cc1O)OCO2,2%
14,O=[N+]([O-])c1ccc(Sc2ccc([N+](=O)[O-])o2)o1,71% (active)
15,CCCCCCCCN(CCCCCCCC)CC(O)c1cc(OCC)nc2ccccc12 (stereo not given),3%
16,CC(O)CCc1nc2ccccc2[nH]1 (stereo not given),2%
17,CCCCCCCCCCCCCCCCSC(=NC)NC,25%
18,O=C(O)CCC(O)=C1S(=O)(=O)OCCOS1(=O)=O,-42%
19,CCCCCCCCCCCCCCCCN,54%
20,COC1=C(Br)C(=O)N/C1=C(\OC)c1ccccc1,6%
